Rab9 promoter act: qHTS Assay for Rab9 Promoter Activators; hit rate 2.8% among 320,000; Huh7 Rab9 promoter-luciferase reporter, luminescence, 24 h; AID 485297, 2010; Potency, µM (doses to about 9.22 µM), for inactives: top-dose activation, negative = inhibition, most hits filed as activators; also: % of control where 0% means no effect; nearly all actives have a fitted effect of over 60% in size
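Luminescence from Amplite-detected luciferase (10 minutes, ambient) reports Rab9 promoter activation. Before that, stable Rab9-luciferase Huh7 cells (1500/well, reduced-serum OP-MEM I plus 10% FBS) were exposed to compound for 24 hours at 37C.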
ELG1 genotox: qHTS screen for small molecules that induce genotoxicity in human embryonic kidney (HEK293T) cells expressing luciferase-tagged ELG1; HEK293T ELG1-luciferase reporter, luminescence, 16 h; Potency, µM (titrated, usually from 46 µM), for the others: at the top dose activity change, positive = activation, usual class: activators; hit rate 1.3% among 330,000; also: % of control where 0% means no effect; nearly all actives have a fitted effect of over 60% in size
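Cells (2,000/well) expressing the ELG1-luciferase fusion are dosed by pin tool and kept 16 hr at 37 °C, 5% CO2. Signal comes from ONE-Glo luciferase reagent after 30 min at room temperature.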
KinaseGlo FLuc: Counterscreen for Luciferase (Kinase-Glo TM) Inhibition; Luciferin 4-monooxygenase (Photuris pensylvanica), Q27757; Kinase-Glo luciferase, ATP luminescence, 8 min; Potency, µM (highest dose often 38.3 µM), for the others: at the top dose activity change, negative = inhibition, hits mostly inhibitors; hit rate 0.28% among 200,000; AID 1379, 2008; also: % is scaled to controls: 0 for no effect and ±100 for the full control effect; nearly all actives have a fitted effect of over 60% in size
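Compound is pinned into ATP-containing buffer (10 uM ATP, imidazole pH 7.2, 7 mM MgCl2). Kinase-Glo luciferase reagent is then added. Light output is recorded following an 8-min room-temperature incubation.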
SMN2 splice enh: qHTS Assay for Enhancers of SMN2 Splice Variant Expression; HEK293 SMN2-luciferase splicing reporter, luminescence, 30-36 h; Potency, µM (doses to about 46.1 µM), for the others: at the highest dose activity change, positive = activation, actives largely listed as activators; hit rate 2.8% among 210,000; also: % of control where 0% means no effect; nearly all actives have a fitted effect of over 55% in size
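HEK293 cells carry an SMN2 […]–luciferase reporter in which exon 7 inclusion puts luciferase in frame. Cells were plated 10-12 h before compound addition, then incubated 30-36 h at 37C. ONE-Glo luminescence was read; sodium butyrate at 4.5 mM final served as control.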
NPC1 prom act: qHTS Assay for NPC1 Promoter Activators | hit rate 2.4% among 320,000 | AID 485313, 2010 | Huh7 NPC1 promoter luciferase reporter, 24 h | Potency, µM (doses to about 9.22 µM), inactives show at the top dose activation, hits mostly activators; also: % of control where 0% means no effect; nearly all actives have a fitted effect of over 60% in size
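NPC1 promoter–luciferase Huh7 cells; 24 h compound; luminescence.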
FLuc counter: qHTS profiling assay for firefly luciferase inhibitor/activator using purifed enzyme and Km concentrations of substrates (counterscreen for miR-21 project); Luciferin 4-monooxygenase (Photinus pyralis), P08659; purified FLuc, Km substrates, luminescence inhibition; Potency, µM (highest dose often 57.5 µM), for inactives: at the top dose activity change, negative = inhibition, usual class: inhibitors; hit rate 6.9% among 360,000;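 also: plate controls were vehicle for no effect and reference inhibitor for full effect; nearly all actives have a fitted effect of over 55% in size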
Target sequence (P08659 whole entry, looked up): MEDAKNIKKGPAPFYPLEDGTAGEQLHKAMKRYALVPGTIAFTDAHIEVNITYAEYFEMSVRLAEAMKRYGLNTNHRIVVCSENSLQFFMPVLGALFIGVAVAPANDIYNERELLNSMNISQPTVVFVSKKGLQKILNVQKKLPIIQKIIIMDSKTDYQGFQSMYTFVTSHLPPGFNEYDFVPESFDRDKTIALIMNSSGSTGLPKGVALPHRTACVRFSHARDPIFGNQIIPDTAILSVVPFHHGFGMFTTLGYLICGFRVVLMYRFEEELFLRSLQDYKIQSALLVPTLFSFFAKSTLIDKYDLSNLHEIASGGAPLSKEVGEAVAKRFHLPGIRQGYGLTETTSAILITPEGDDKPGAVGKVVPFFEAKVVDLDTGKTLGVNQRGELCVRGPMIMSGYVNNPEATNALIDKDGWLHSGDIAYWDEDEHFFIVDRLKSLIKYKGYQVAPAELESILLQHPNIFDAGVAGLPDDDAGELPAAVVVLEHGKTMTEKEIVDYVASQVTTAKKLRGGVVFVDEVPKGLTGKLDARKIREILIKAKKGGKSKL
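Purified P. pyralis luciferase (10nM final) with 10uM D-luciferin and 10uM ATP (Km levels) in 50mM Tris acetate pH 7.5, 10mM Mg acetate, 0.01% Tween-20, 0.05% BSA; qHTS 6-point titration, ~60 µM downward; luminescence read.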
Starred values were filed as active, the others as inactive; ? = inconclusive; . = no result shown; [ ] = another dose, or the depositor's remark. Hits are enriched below; roughly 7.5% of the tested compounds scored in any of these assays. Calls follow the shape of the dose curve; as a rule, active = well fitted curve in the direction sought with a large enough effect; inconclusive = small, poorly fitted or top-dose-only effect, or another doubt; inactive = no such curve, though single readings can be large; an effect the other way counts as inactive or inconclusive. Potency is read from the fitted curve at half-maximal effect.

SMILES	Rab9 promoter act	ELG1 genotox	KinaseGlo FLuc	SMN2 splice enh	NPC1 prom act	FLuc counter
COc1cc(SC)ccc1C(=O)NCCOc1ccc(Cl)cc1	1%	-2%	3%	-11%	0%	-16%
Cc1ccc(Cn2c(SCc3ccc(C(=O)N4CCCCC4)cc3)nc3ccncc32)cc1	.	.	.	-73%	.	?
COc1ccc2cc(C(=O)CS(=O)(=O)c3ccccc3)c(=O)oc2c1	0%	?	.	.	-11%	0.95µM*
CCCc1ccc(-c2cc(C(=O)NN3CCOCC3)c3ccccc3n2)cc1	?	8%	-6%	?	?	1.7µM*
CCOc1ccc(OCc2ccc(C(=O)NC(C)(C)C)o2)cc1	23%	-3%	.	.	24%	2%
Cc1ccc(-n2nnc(-c3ccnc4ccccc34)n2)cc1	4.5µM*	13µM*	.	.	3.2µM*	1.9µM*
CCCCS(=O)(=O)N1CCc2nc(-c3ccc(OC)cc3C)c3c(c2C1)CO[C@@H](c1ccccc1)C3	.	.	-3%[7.66 µM]	0%[9.22 µM]	.	.
CCOC(=O)c1nnc(-c2ccc(C)cc2)nc1N1CCSCC1	10%	10%	-5%	4%	1%	13µM*
CCOC(=O)C1CCN(C(=O)COC(=O)CNC(=O)c2sc3ccccc3c2Cl)CC1	-3%	0%	.	.	-2%	9.5µM*
COC(=O)C(C)Oc1ccc(-c2nccc(-c3ccccn3)n2)cc1 (configuration not stated)	9%	1%	.	.	13%	19µM*
CCOc1ccc(C(=O)Oc2cc(C)[nH]c(=O)c2[N+](=O)[O-])cc1OCC	0%	-1%	.	.	-1%	1%
CCC(=O)NC(=S)Nc1ccc(NC(=S)NC(=O)c2ccc(C)cc2)cc1	-4%	?	0%	-2%	-7%	1%
Cc1ccc(NC(=O)NNC(=O)c2snnc2C)cc1	23%	7%	-3%	13%	0%	?
Cc1oc2ccc(OC(=O)c3cccs3)cc2c1C(=O)OC(C)C	5%	6%	0%	-6%	-3%	-16%
CCn1c(=O)cc(SCC(=O)NCCc2cccc(C)c2)c2ccccc21	.	.	.	9%	.	-12%
Oc1ccc(Cc2cc(Cl)cc(Cl)c2O)cc1Cl	.	.	-2%[7.66 µM]	-12%[9.22 µM]	.	.
CCOC(=O)Cc1csc(N/N=C/c2ccc(C(F)(F)F)cc2)n1	2%	3%	5%	-22%	-5%	1%
COc1ccccc1NCC(=O)c1ccc(Cl)cc1	10%	0%	.	.	1%	17µM*
O=C(c1cn(-c2ccccc2)nc1-c1cccs1)N1CCOCC1	-4%	1%	-1%	-8%	-1%	?
O=C(N/N=C/c1ccsc1)c1ccccn1	4.5µM*	?	?	.	2.8µM*	15µM*
Nc1nc(SCCc2ccccc2)c2[nH]cnc2n1	.	.	-6%[7.66 µM]	-3%[9.22 µM]	.	.
Cc1c(C(=O)N2c3ccccc3CC2C)oc2ccccc12 (configuration not stated)	2.8µM*	?	.	.	24%	4.8µM*
Nc1[nH]nc2nc(NCc3ccccc3)c3c(c12)CCN(Cc1ccccc1)C3	3%	2%	0%	25µM*	2%	4%
CN(C(=O)c1cc2c(=O)oc3ccccc3c2s1)c1ccc(F)cc1	.	.	.	1%	.	-5%
COc1ccc(Nc2nc(NN)nc(Nc3ccc(OC)cc3)n2)cc1	-5%	-9%	.	.	6%	11µM*
SMILES	Rab9 promoter act	ELG1 genotox	KinaseGlo FLuc	SMN2 splice enh	NPC1 prom act	FLuc counter
CCOc1cc(/C=N/Nc2ccccc2Cl)ccc1OCC(=O)O	0%	?	6%	0%	12%	21µM*
Cc1cccc(NC(=O)Cc2c(F)cccc2Cl)n1	3.2µM*	?	.	.	2.5µM*	15µM*
O=C1N/C(=N/Nc2ccccc2)S/C1=C\c1ccccc1	10%	10%	-11%	?	10%	13µM*
COc1ccc(NC(=O)c2c(C)oc3ccc(O)c(CN4CCN(Cc5ccccc5)CC4)c23)cc1Cl	.	.	.	-14%	.	-1%
COC(=O)c1ccc(N2NC(=O)/C(=C/c3ccc(-c4ccc(Cl)c(C(=O)O)c4)o3)C2=O)cc1	0%	2%	-4%	11%	0%	11µM*
CCc1nnc(NC(=O)c2ccc(-c3ccccc3Cl)o2)s1	?	21µM*	-11%	5%	30%	?
CNC(=O)Cn1nc(C)c2ccccc2c1=O	4.5µM*	0%	2%	17%	2%	-1%
COc1ccc(/C=C(\C#N)C(=O)Nc2cccnc2)cc1	1%	1%	0%	2%	-3%	?
Brc1ccc(-c2nc(-c3ccccn3)no2)o1	?	?	13µM*	2.5µM*	0.56µM*	1.5µM*
CCCC(=O)c1ccc(N2CCOCC2)c(F)c1	25%	6%	-6%	-9%	?	?
CC(=O)c1c(C(C)=O)c(C)n(NC(=O)c2ccncc2)c1C	-2%	3%	2%	25µM*	-1%	5%
c1ccc2[nH]c(CSc3nc4ccccc4s3)nc2c1	23%	8%	-3%	-31%	29%	15µM*
CSc1ccccc1C(=O)Nc1ccc2c(c1)OCCO2	.	.	-13%	5%	.	?
O=C(Nc1cccnc1)c1cc(-c2ccc(F)cc2)on1	-4%	10%	-6%	2%	-3%	2.4µM*
COc1ccc2c(c1OC)C(Cc1ccccc1)N1CCc3cc4c(cc3C1C2)OCO4 (configuration not stated)	.	.	-2%	.	.	.
Cc1cc(C=C2C(=O)c3ccccc3C2=O)c(C)n1-c1ccccc1	4%	?	?	-71%	8%	0.12µM*
COc1ccc(OC)c(C2CC(=O)Nc3cc(OC)c(OC)c(OC)c32)c1 (configuration not stated)	-5%	18µM*	-4%	?	0%	7%
COc1ccccc1NC(=O)CSc1nc(SC)ns1	19%	11%	.	.	5%	-5%
COc1cccc(NC(=O)NCc2ccccc2F)c1	?	?	-3%	28%	22%	17µM*
CCCCCCn1cnc2c(oc3nc4c(cc32)CCCC4)c1=O	3.2µM*	14%	0%	11µM*	?	?
CC(C)Sc1nnc(NC(=O)c2ccco2)s1	?	?	-11%	.	?	17µM*
CCOc1cc(/C=C2\SC(=S)N(C(C(=O)O)c3ccccc3)C2=O)ccc1O (configuration not stated)	-3%	-2%	.	.	-3%	?
Cn1ccsc1=NC(=O)c1ccc(Cl)c([N+](=O)[O-])c1	-1%[1.84 µM]	15%	.	.	2%	?
O=C(Nc1ccc(C(=O)N2CCN(c3ccccc3)CC2)cc1)c1nsc2ccccc12	.	.	.	.	.	5.4µM*
O=C(COC(=O)c1ccc(-c2cnc3ccccc3n2)cc1)c1ccccc1	?	2%	-1%	8%	24%	-9%
CN(C(=O)CC1C(=O)NCCN1Cc1ccccc1C(F)(F)F)C1CCOCC1 (configuration not stated)	4%	-5%	.	.	11%	3%
c1ccc(CN=C2NN=C(c3cc4ccccc4o3)CS2)cc1	18%	1%	5%	18%	18%	17µM*

Source: PubChem BioAssay (National Center for Advancing Translational Sciences (NCATS))
